# Compound activity (PubChem BioAssay)
# MCF10A rereplic: DNA re-replication induction in MCF 10a cells. 2.9% of 350,000 active. MCF 10A DNA re-replication, Hoechst nuclear intensity, 48 h. AID 624296. Potency, µM (top dose mostly 46.1 µM), without a hit: at the highest dose activity, positive = re-replication, most hits filed as activators; also: potency is read from the fitted curve at half-maximal effect; % of control where 0% means no effect; nearly all actives have a fitted effect of over 50% in size
# DT40 TDP1 CPT: DT40-hTDP1 cell growth loss with CPT; chicken DT40 Tdp1-/-;hTDP1 cells + 20 nM CPT, ATP luminescence, 48 h; Potency, µM (titrated, usually from 46.2 µM), for the others: top-dose activity change, negative = growth inhibition, hits mostly inhibitors; 12% of 420,000 active; also: potency is read from the fitted curve at half-maximal effect; % is scaled to controls: 0 for no effect and ±100 for the full control effect; nearly all actives have a fitted effect of over 55% in size
#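 Cell growth measured by CellTiter-Glo luminescence after a minimum 48 h, 37 C compound exposure with 20 nM CPT in Tdp1-knockout DT40 cells stably expressing hTDP1, seeded 400/well; qHTS titration format.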
# DT40 TDP1 no CPT: qHTS for Inhibitors of human tyrosyl-DNA phosphodiesterase 1 (TDP1): qHTS in cells in absence of CPT; DT40 Tdp1-/- hTDP1 cells, no CPT, ATP luminescence, 48 h; Potency, µM (doses to about 46.2 µM), for inactives: at the highest dose activity change, negative = growth inhibition, hits mostly inhibitors; 15% of 420,000 active; AID 686978, 2013; also: potency is read from the fitted curve at half-maximal effect; % is scaled to controls: 0 for no effect and ±100 for the full control effect; nearly all actives have a fitted effect of over 55% in size
#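 Cells were dispensed at 400 per well, compounds added by pin tool, plates incubated ≥48 hr at 37 °C, then CellTiter-Glo added for 30 min at room temperature before luminescence reading. Line: DT40 Tdp1-/- complemented with hTDP1; camptothecin omitted.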
# SW480 rereplic: DNA re-replication induction in SW480 cells | Potency, µM (top dose mostly 46.1 µM), inactives show top-dose re-replication activation, actives largely listed as activators | SW480 DNA re-replication, Hoechst DNA content imaging, 48 h | 1.8% of 340,000 active; also: potency is read from the fitted curve at half-maximal effect; % of control where 0% means no effect; nearly all actives have a fitted effect of over 55% in size
#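 Quantitative HTS format with DMSO vehicle controls; 48 hr drug incubation at 37 C, then 40 min Hoechst staining and scanning imager measurement at 405 nm excitation.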
# IL-1B inflam inh: inhibitors of inflammasome signaling (IL-1 beta secretion); THP-1 LPS/ATP IL-1B secretion, AlphaLISA, 16 h; active compounds read low; activity change, % at 57.5 µM; 4.7% of 360,000 active; AID 743279; in the data active = activity change below about -50%; inconclusive = mostly about -30% to -49%; also: % is scaled to controls: 0 for no effect and ±100 for the full control effect
#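 Secreted IL-1B measured by AlphaLISA bead assay after 16 h compound exposure of THP-1 cells; compounds (final up to 57.5 uM) added 1 h before LPS (250 ng/mL) and ATP (1.25 mM) stimulation; lower signal means less secretion.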
# BCR signal inh: inhibitors of chronic active B-cell receptor signaling; 0.05% of 340,000 active; ABC-DLBCL IkBa-CBG/CBR reporter, luminescence ratio, 4 h; Potency, µM (doses to about 46.1 µM), for the others: top-dose activity change, negative = inhibition, hits mostly inhibitors; active = well fitted inhibition curve with a large enough effect in the signal ratio, with a control signal flat, not every such curve was filed as active; inconclusive = small, poorly fitted or top-dose-only effect, or effect the other way, or a change in a side signal; the % refers to the signal ratio;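 also: potency is read from the fitted curve at half-maximal effect; plate controls were basal doxycycline-induced cells for no effect and cells given 10 µM MG132 for full effect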
#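 Concentration-response series (up to 46 uM) were applied to TMD8 dual-reporter cells for 4 h at 37C with doxycycline. Green/red ratio, after filter-overlap correction, defined %Activity; red signal alone was normalised to basal cells and zero luminescence.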
# Numbers without * were called inactive; ? = inconclusive; . = no result shown; [ ] = another dose, or the depositor's remark. In the library only some 19% were active in any assay of this set; here they are far more common. Unless noted, calls follow the shape of the dose curve; as a rule, active = well fitted curve in the direction sought with a large enough effect; inconclusive = small, poorly fitted or top-dose-only effect, or another doubt; inactive = no such curve, though single readings can be large; an effect the other way counts as inactive or inconclusive.
SMILES,MCF10A rereplic,DT40 TDP1 CPT,DT40 TDP1 no CPT,SW480 rereplic,IL-1B inflam inh,BCR signal inh
O=c1[nH]c(/C=C/c2ccccc2F)nc2ccccc12,8.2µM*,2.9µM*,2.9µM*,3.7µM*,34,-1%
Cc1ccc(CN2C(=O)c3oc4ccc(C)cc4c(=O)c3C2c2ccc(O)cc2)cc1 (centres undefined),.,16µM*,?,.,.,.
COc1ccc2nc(NC(=O)c3cccc(-c4cc5ccccc5oc4=O)c3)sc2c1,?,16µM*,16µM*,?,-6,-5%
Cc1ccc(S(=O)(=O)Nc2cc(C)c(O)c(Sc3n[nH]c(C)n3)c2)cc1,?,18µM*,?,-1%,-3,0%
CC[C@@H]1[C@H]2CCCC(=O)N3CC[C@@H](C[C@@H]1OC(=O)Nc1ccccc1)[C@@H]23,9%,11µM*,11µM*,-3%,-11,1%
CCN1C(=O)[C@@H]2[C@@H](c3ccc(-c4ccc(F)cc4)cc3)N3CCC[C@@]3(C(=O)OC)[C@@H]2C1=O,5%,?,?,0%,-5,1%
NC(Cc1ccc(Cl)cc1)c1csc(Nc2ccc(S(N)(=O)=O)cc2)n1 (centres undefined),.,15µM*,9.2µM*,.,?,.
Cc1c(Cl)cccc1NC(=O)Cn1nnc(C(=O)NCc2cccs2)c1N,13%,5.2µM*,1.6µM*,-6%,4,4%
COc1cccc(NC(=O)c2csc3c2CCCCC3)c1,.,21µM*,16µM*,.,.,.
Cc1ccc(/C=N/NC(=O)c2cc(-c3ccncc3)nc3ccccc23)o1,?,2.9µM*,2.6µM*,?,59,?
Cc1ccc2c(c1)N(CC(=O)NCc1ccccc1Br)C(=O)c1cccnc1O2,.,?,-26%,.,.,.
O=[N+]([O-])c1cc(S(=O)(=O)Nc2ccccc2)ccc1Nc1ccccc1,?,?,15µM*,-5%,-9,.
COCc1cc(C)nc2sc3c(=O)n(-c4cc(C)ccc4C)nnc3c12,.,-6%,-2%,.,.,.
CC1=N/C(=C\c2ccc([N+](=O)[O-])cc2)C(=O)N1c1ccc(Cl)cc1,-7%,?,?,-7%,-7,?
Cn1cccc1C(=O)N1CCC2(CC1)CN(C(=O)Nc1cccc(C#N)c1)C2,.,-6%,?,.,.,.
C[C@@H]1C(=O)N(c2ccccc2)[C@@H]1c1ccncc1,6%,1%,-16%,-8%,5,?
CNC[C@@H]1Oc2cc(Br)ccc2S(=O)(=O)N([C@H](C)CO)C[C@@H]1C,.,-11%,?,.,?,.
COc1cc2ncnc(NCc3cccs3)c2cc1OC,2.6µM*,?,-25%,-24%,-6,1%
CS(=O)(=O)c1ccc(-c2nnc(NC(=O)c3ccc(S(=O)(=O)N4CCCC4)cc3)o2)cc1,12%,0%,6%,-5%,3,-6%
CN(C)Cc1csc(Nc2ccc(C(F)(F)F)cn2)n1,.,26µM*,-84%,.,-4,.
COc1ccc(C(CNC(=O)c2cc(SC)ccc2Cl)N(C)C)cc1 (centres undefined),3%,?,0%,1%,?,?
Cc1ccc(C)c(S(=O)(=O)Nc2ccc3cn[nH]c3c2)c1,1%,-18%,?,0%,-4,0%
CC(=O)c1ccc(N2CCN(S(=O)(=O)c3ccc4ccccc4c3)CC2)cc1,?,?,?,-28%,?,1%
Cc1ccccc1Cn1c(SCc2ccc(C(=O)NCCc3ccccc3)cc2)nc2ccncc21,.,21µM*,21µM*,.,.,.
Nc1nc(Cl)nc2c1ncn2[C@@H]1O[C@H](CO)[C@@H](O)[C@@H]1F,.,0.0021µM*,0.0021µM*,.,.,.
SMILES,MCF10A rereplic,DT40 TDP1 CPT,DT40 TDP1 no CPT,SW480 rereplic,IL-1B inflam inh,BCR signal inh
Cc1c(C(=O)NCCSCc2ccco2)cccc1[N+](=O)[O-],?,-13%,-8%,0%,-18,?
CC(C)Oc1ccc(CNC(=O)CN2C(=O)c3cccnc3Oc3ccc(Cl)cc32)cc1,.,16µM*,18µM*,.,.,.
CCN(Cc1ccccc1)C1CCN(Cc2ccc(SC)cc2)CC1,?,?,?,0%,-72*,-6%
O=C1c2ccccc2S(=O)(=O)c2cc(N3CCC(C(=O)N4CCCCC4)CC3)ccc21,4%,21µM*,18µM*,-4%,-11,.
COCCNC(=O)c1ccc2c(c1)N(Cc1ccc(C(F)(F)F)cc1)C(=O)c1ccccc1S2,.,16µM*,?,.,.,.
CC1(C)CC2CC(C)(CN2C(=O)c2cc(-c3ccc(O)cc3)on2)C1 (centres undefined),?,-14%,?,2%,-62*,16%
CCCCOc1ccc(S(=O)(=O)NC(=O)C2(C)CCN2C(=O)Cc2cccs2)cc1 (centres undefined),.,-13%,-6%,.,0,.
CSc1ccc(CN2CCC(C)(Oc3ccccc3F)C2)cc1 (centres undefined),.,?,?,.,0,.
O=C(COC(=O)C1CCN(S(=O)(=O)c2ccccc2C(F)(F)F)CC1)NCc1ccc(F)cc1,7%,-4%,-1%,2%,15,-1%
CC1=C(C(=O)OCc2ccccc2)C(c2ccccc2[N+](=O)[O-])NC(=O)N1C (centres undefined),8%,?,23µM*,-2%,24,0%
Cc1nnc(NC(=O)c2ccc(S(=O)(=O)N3CC(C)CC(C)C3)cc2)o1 (centres undefined),-8%,?,16µM*,?,13,6%
C=CCN(c1ccccc1C(=O)O)S(=O)(=O)/C=C/c1ccccc1,21%,4%,-1%,?,31,5%
CC1(C)CC2CC(C)(CN2C(=O)NC(=O)c2ccccc2)C1 (centres undefined),3%,3%,-7%,0%,4,12%
C/C(=N\Nc1nc2ccccc2[nH]1)c1ccc2c(c1)OCCO2,12%,?,?,11%,-54*,?
CC(C)C(N)c1csc(NC(=O)Nc2ccccc2C(C)(C)C)n1 (centres undefined),.,18µM*,?,.,-60*,.
Cc1ccc(Nc2nc3ccccc3nc2Nc2c(C)n(C)n(-c3ccccc3)c2=O)cc1,1.8µM*,?,?,-4%,14,0%
CC(C)Cn1c(N)c(C(=O)CSc2nncs2)c(=O)n(C)c1=O,-8%,?,?,-25%,11,9%
O=C(NCc1cccc(Br)c1)c1cc(-c2ccccc2)nn1CC1CC(c2cccc([N+](=O)[O-])c2)=NO1 (centres undefined),12%,0%,?,-1%,0,.
